The term AC50 denotes the concentration at which the activity in the assay is half-maximal.

This note sets out measurements from PubChem BioAssay (EPA / NIEHS).

The target of assay [1] is Bile acid receptor (Homo sapiens) (UniProt Q96RI1). The assay is described as follows: ATG_FXR_TRANS: Attagene TRANS-FACTORIAL HepG2 Assay for Farnesoid X Receptor (FXR) (AID 2282979).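 Also: hits raise reporter mRNA above DMSO so AC50 marks FXR activation.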 Particulars: HepG2 Attagene TRANS FXR-GAL4 reporter transcription. The method, boiled down: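 HepG2 cells transiently transfected with reporter constructs in which a chimeric FXR-GAL4 protein drives a GAL4-UAS reporter; 24 h compound exposure. Reporter mRNA measured by RT-PCR, FAM labelling, HpaI digestion and capillary electrophoresis; gain-of-signal versus DMSO.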

The nature of assay [2]: ATG_M_06_TRANS: Attagene TRANS-FACTORIAL HepG2 Assay for M06 Transcription Factor (Internal Marker) (AID 2282983). Particulars: HepG2 Attagene TRANS M06 internal marker reporter. The method, boiled down:
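HepG2 cells transiently transfected with multiplexed GAL4-UAS reporter transcription units; after 24 h compound exposure, reporter mRNA measured by RT-PCR, FAM-labelled primer extension, HpaI digestion and capillary electrophoresis. Gain-of-signal fitted versus DMSO baseline; background control readout.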

For assay [3], the target named is Nuclear receptor subfamily 4 group A member 2 (Homo sapiens) (UniProt P43354). The assay is described as follows: ATG_NURR1_TRANS: Attagene TRANS-FACTORIAL HepG2 Assay for human Nuclear Receptor Related Protein 1 (NURR1) (AID 2282985). Particulars: HepG2 Attagene TRANS reporter, mRNA readout. The method, boiled down:
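After 24 h chemical dosing, total RNA from transiently transfected HepG2 cells was reverse-transcribed and reporter cDNA PCR-amplified, FAM-labelled and analysed by capillary electrophoresis. Activity fitted in positive direction, DMSO as negative control.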

For assay [4], the target named is Transcriptional activator Myb (Homo sapiens) (UniProt P10242). The assay is described as follows: ATG_Myb_CIS: Attagene CIS-FACTORIAL HepG2 Assay for human Myeloblastosis (Myb) Proto-Oncogene Transcription Factor (AID 2282986; active = hit-call score of the fitted dose curve at least 0.9, where 1 is the maximum; inactive = score below 0.9). Particulars: HepG2 Attagene CIS-FACTORIAL Myb reporter transcription; actives raise or lower the signal. The method, boiled down: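 After 24 h of compound dosing, total RNA from transfected HepG2 cells is reverse-transcribed and the reporter sequences amplified, labeled and separated by capillary electrophoresis. Values come from bidirectional fitting against DMSO.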

Assay [5] concerns the target Nuclear respiratory factor 1 (Homo sapiens) (UniProt Q16656). The assay is described as follows: ATG_NRF1_CIS: Attagene CIS-FACTORIAL HepG2 Assay for human Nuclear Respiratory Factor 1 (NRF1) Orphan Gene (AID 2282987; active = hit-call score of the fitted dose curve at least 0.9, where 1 is the maximum; inactive = score below 0.9). Particulars: HepG2 NRF1 cis-element reporter, Attagene multiplex; actives raise or lower the signal. The method, boiled down:
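Measured: fluorescent reporter-specific RT-PCR products from transfected HepG2 cells, separated by capillary electrophoresis. Exposure lasted 24 h. Analysis used bidirectional curve fitting with DMSO as negative control.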

Assay [6] in a line: ATG_NFI_CIS: Attagene CIS-FACTORIAL HepG2 Assay for human Nuclear Factor I (NFI) (AID 2282989; active = hit-call score of the fitted dose curve at least 0.9, where 1 is the maximum; inactive = score below 0.9). Particulars: HepG2 cis-regulatory reporter, NFI response element transcription; actives raise or lower the signal. The method, boiled down:
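Reporter transcripts were measured by RT-PCR with fluorescent primer extension and capillary electrophoresis 24 h post-treatment. HepG2 cells carried transiently transfected cis-regulated reporter constructs reporting endogenous factor activity; gain or loss fitted against DMSO baseline.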

A short description of assay [7]: ATG_M_32_TRANS: Attagene TRANS-FACTORIAL HepG2 Assay for M32 Transcription Factor (Internal Marker) (AID 2282984). Particulars: HepG2 Attagene TRANS M32 internal marker reporter. The method, boiled down: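 Human hepatoma HepG2, transient MRTU transfection, 24 h treatment. RNA → RT-PCR → fluorescent primer extension → HpaI digest (2 h, 37 C) → CE. Positive-direction fit vs DMSO.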

Assay [8] has as its target Oxysterols receptor LXR-alpha (Homo sapiens) (UniProt Q13133). The assay is described as follows: ATG_LXRa_TRANS: Attagene TRANS-FACTORIAL HepG2 Assay for human Liver X Receptor alpha (LXRa) (AID 2282980). Particulars: HepG2 Attagene TRANS reporter, LXRa transactivation. The essentials: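 HepG2 cells were transiently transfected with multiplexed reporter units driven by chimeric LXRa–GAL4 fusion proteins, then dosed for 24 h. Reporter mRNA was quantified by RT-PCR, fluorescent labelling and capillary electrophoresis; gain of signal fitted against DMSO baseline.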

Assay [9] addresses Oxysterols receptor LXR-beta (Homo sapiens) (UniProt P55055). The assay is described as follows: ATG_LXRb_TRANS: Attagene TRANS-FACTORIAL HepG2 Assay for human Liver X Receptor beta (LXRb) (AID 2282981). Particulars: HepG2 Attagene TRANS GAL4-LXRb reporter, mRNA. The essentials: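 In this TRANS format, exogenous chimeric NR-Gal4 protein activity, not endogenous factors, drives reporter expression in transfected human HepG2 cells. Exposure lasted 24 h; reporter mRNA was read by fluorescent capillary electrophoresis.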

Assay [10] concerns the target Hepatocyte nuclear factor 4-alpha (Homo sapiens) (UniProt P41235). The assay is described as follows: ATG_HNF4a_TRANS: Attagene TRANS-FACTORIAL HepG2 Assay for human Hepatocyte Nuclear Factor 4 alpha (HNF4a) (AID 2282982). Particulars: HepG2 HNF4a transactivation reporter, mRNA readout. The essentials: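 Cells used were human HepG2, transiently carrying GAL4-UAS reporter units read out against exogenous NR-GAL4 chimeras. Reporter transcript levels after 24 h dosing were quantified by fluorescent RT-PCR and capillary electrophoresis.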

Results filed as inconclusive are left out. The source made the active and inactive calls. The calls were made as follows, unless noted: active = hit-call score of the fitted dose curve at least 0.9, where 1 is the maximum; inconclusive = response in the unintended direction; inactive = score below 0.9.

Sequence of Bile acid receptor (Homo sapiens) (Q96RI1 whole entry, looked up, the tested form may be a part): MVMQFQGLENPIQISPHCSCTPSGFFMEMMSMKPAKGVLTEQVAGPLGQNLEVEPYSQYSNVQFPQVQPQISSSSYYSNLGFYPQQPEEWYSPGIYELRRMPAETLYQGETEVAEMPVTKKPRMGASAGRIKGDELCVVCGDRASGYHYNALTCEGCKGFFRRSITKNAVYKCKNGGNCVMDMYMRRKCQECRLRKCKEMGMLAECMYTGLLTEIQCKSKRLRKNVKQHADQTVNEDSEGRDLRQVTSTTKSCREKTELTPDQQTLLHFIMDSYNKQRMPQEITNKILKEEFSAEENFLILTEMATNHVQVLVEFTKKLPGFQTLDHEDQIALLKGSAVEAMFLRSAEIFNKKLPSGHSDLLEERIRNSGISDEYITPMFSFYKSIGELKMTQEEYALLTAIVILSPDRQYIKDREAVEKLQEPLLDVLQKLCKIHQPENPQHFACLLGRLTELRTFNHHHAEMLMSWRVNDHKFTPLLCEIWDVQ
Sequence of Nuclear respiratory factor 1 (Homo sapiens) (Q16656 whole entry, looked up): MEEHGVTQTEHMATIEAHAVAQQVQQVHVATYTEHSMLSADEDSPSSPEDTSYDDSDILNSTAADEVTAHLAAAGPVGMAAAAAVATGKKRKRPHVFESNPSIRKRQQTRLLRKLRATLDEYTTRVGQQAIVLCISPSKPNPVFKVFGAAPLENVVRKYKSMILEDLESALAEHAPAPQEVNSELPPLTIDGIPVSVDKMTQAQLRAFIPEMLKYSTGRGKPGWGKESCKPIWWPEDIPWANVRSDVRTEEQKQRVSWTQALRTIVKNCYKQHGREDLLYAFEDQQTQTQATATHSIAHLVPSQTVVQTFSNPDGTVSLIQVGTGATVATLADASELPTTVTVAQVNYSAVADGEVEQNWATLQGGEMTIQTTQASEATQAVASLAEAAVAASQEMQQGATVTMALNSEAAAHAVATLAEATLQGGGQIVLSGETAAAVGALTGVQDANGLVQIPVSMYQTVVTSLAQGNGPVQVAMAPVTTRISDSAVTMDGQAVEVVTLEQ
Sequence of Oxysterols receptor LXR-beta (Homo sapiens) (P55055 whole entry, looked up, the tested form may be a part): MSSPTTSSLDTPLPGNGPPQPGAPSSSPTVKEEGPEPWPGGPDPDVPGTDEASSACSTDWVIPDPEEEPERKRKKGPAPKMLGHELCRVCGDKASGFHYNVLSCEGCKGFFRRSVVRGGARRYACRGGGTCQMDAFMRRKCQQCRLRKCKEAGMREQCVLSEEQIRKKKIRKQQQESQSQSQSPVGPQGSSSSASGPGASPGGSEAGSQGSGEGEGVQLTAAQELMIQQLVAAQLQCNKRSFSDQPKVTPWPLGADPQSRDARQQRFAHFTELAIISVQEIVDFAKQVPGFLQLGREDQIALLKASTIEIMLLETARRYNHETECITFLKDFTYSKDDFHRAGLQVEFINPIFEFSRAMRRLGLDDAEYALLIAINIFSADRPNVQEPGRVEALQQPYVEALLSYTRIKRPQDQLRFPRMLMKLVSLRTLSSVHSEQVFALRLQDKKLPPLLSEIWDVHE
Sequence of Nuclear receptor subfamily 4 group A member 2 (Homo sapiens) (P43354 whole entry, looked up): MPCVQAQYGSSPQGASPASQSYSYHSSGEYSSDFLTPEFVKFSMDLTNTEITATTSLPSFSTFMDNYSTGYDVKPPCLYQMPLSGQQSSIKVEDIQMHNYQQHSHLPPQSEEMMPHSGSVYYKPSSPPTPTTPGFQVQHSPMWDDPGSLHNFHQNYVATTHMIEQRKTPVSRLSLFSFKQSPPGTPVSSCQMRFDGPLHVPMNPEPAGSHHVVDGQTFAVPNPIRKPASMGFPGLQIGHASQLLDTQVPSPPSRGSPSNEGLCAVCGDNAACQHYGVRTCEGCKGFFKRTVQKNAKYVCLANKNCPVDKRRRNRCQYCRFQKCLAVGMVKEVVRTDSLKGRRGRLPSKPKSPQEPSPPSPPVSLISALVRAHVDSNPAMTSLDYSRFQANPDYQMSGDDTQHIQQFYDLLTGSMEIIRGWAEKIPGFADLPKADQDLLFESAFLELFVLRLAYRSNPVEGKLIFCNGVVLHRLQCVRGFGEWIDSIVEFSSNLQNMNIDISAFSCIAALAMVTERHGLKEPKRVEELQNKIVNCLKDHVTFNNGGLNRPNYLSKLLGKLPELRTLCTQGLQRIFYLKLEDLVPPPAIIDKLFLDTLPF
Sequence of Oxysterols receptor LXR-alpha (Homo sapiens) (Q13133 whole entry, looked up, the tested form may be a part): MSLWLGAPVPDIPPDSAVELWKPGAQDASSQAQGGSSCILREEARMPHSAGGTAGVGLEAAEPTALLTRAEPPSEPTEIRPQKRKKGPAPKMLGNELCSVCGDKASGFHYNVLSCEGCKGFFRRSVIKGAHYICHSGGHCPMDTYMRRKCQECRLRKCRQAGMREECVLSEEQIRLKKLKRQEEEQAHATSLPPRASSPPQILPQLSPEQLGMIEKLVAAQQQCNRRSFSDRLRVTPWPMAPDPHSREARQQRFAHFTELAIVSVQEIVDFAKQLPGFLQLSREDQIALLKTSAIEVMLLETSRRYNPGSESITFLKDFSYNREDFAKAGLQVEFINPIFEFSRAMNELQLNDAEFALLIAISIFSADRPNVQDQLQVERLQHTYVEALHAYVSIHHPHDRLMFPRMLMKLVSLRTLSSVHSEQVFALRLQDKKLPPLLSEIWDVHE
Sequence of Transcriptional activator Myb (Homo sapiens) (P10242 whole entry, looked up): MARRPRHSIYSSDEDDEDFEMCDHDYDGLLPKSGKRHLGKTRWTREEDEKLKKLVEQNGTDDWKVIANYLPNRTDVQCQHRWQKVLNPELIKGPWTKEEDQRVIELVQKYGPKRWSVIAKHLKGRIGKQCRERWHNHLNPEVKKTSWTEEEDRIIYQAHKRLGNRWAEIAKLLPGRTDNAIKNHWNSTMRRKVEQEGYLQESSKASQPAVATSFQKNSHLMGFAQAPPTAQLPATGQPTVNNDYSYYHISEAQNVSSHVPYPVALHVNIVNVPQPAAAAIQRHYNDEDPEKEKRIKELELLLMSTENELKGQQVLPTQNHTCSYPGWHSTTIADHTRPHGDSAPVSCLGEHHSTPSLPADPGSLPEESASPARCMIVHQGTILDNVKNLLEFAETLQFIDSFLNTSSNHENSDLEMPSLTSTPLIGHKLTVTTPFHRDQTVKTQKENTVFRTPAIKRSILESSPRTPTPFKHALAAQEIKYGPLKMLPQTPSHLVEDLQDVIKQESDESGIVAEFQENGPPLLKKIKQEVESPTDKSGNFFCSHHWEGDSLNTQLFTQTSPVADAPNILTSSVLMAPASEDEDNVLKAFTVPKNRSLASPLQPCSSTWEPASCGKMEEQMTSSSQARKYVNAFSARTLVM
Sequence of Hepatocyte nuclear factor 4-alpha (Homo sapiens) (P41235 whole entry, looked up, the tested form may be a part): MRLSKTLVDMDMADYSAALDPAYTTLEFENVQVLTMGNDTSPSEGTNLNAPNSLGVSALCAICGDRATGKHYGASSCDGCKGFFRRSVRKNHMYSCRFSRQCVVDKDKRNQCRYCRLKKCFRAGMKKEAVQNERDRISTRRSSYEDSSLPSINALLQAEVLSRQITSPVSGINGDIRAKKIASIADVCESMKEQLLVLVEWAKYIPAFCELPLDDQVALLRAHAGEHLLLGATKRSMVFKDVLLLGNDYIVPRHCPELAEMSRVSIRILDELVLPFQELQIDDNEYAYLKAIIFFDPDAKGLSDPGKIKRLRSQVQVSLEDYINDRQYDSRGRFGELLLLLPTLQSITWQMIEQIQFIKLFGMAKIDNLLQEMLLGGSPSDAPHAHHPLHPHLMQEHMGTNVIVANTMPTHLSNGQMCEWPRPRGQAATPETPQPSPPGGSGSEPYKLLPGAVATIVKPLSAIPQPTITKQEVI

`CCCC1O[C@@H]2C[C@H]3[C@@H]4CCC5=CC(=O)C=C[C@]5(C)[C@H]4[C@@H](O)C[C@]3(C)[C@]2(C(=O)CO)O1` (stereo not given in full): the call in assay [1], in assay [2], in [3], in [4], in assay [5] and in assay [6] was inactive.

As to `CCN(CC)C(=O)N(CC)CC`, the call in assay [1], in assay [2], in [7], in assay [4] and in assay [6] was inactive.

For `CCCCCC(C=O)=Cc1ccccc1`, the result in assay [1], in assay [2], in [7], in assay [4], in [5] and in assay [6] was inactive.

On to `O=C1OC2(c3ccccc31)c1ccc(O)c(Br)c1Oc1c2ccc(O)c1Br`, for which the compound was called inactive in assay [8], in [9], in assay [10], in assay [2], in assay [7] and in assay [3]. The outcome in assay [4] and in assay [6] was inactive.

Take `O=C1OC[C@H](Cc2cccc(O)c2)[C@H]1Cc1cccc(O)c1`: the compound was called inactive in assay [8], in assay [9], in assay [10], in [2], in assay [3] and in assay [4]. The call in assay [5] and in [6] was inactive.

In the case of `CCCCCCC(=O)c1ccccc1`, the compound was classed as inactive in [1], in [4], in [5] and in [6].

Consider `C[Si]1(C)O[Si](C)(C)O[Si](C)(C)O1`, for which the result in assay [1], in [4], in assay [5] and in [6] was inactive.

As to `CC=Cc1ccc(OCC)c(O)c1`, the result in assay [8], in assay [10], in assay [2], in assay [7], in [4] and in assay [5] was inactive. Besides, the compound was called inactive in assay [6].

Regarding `COC(=O)C=C(C)CCC=C(C)C`, the compound was classed as inactive in [8], in assay [10], in assay [2], in [7], in [4] and in assay [6].

In the case of `CCN(CCN)c1cccc(C)c1`, the compound was classed as inactive in assay [8], in [10], in [2], in assay [7], in [3] and in assay [4]. Moreover, the outcome in [5] and in [6] was inactive.

For the compound `CCCCCCC(C)(C)S`, the result in [8], in assay [9], in [2], in assay [7], in assay [3] and in [4] was inactive. Besides, the outcome in assay [5] and in assay [6] was inactive.

`ON=C1CCCCC1`: the compound was called inactive in assay [8], in [9], in assay [2], in [4], in [5] and in assay [6].

Consider `C=C(C#N)C(=O)OCC`, for which the compound was classed as inactive in assay [8], in assay [9], in assay [2], in assay [7], in assay [4] and in [6].

Take `C=CC(=O)OCCCC`: the compound was called inactive in [8], in assay [9], in assay [7], in assay [4], in assay [5] and in assay [6].

With `[O-]n1ccccc1=S.[O-]n1ccccc1=S.[Zn+2]`, the compound was classed as inactive in assay [8], in assay [10], in assay [2], in assay [7], in [4] and in assay [5]. Further, in assay [6], the call was inactive.

As for `CCc1ncc(C)[nH]1`, the call in [8], in assay [9], in [2], in assay [4], in assay [5] and in [6] was inactive.

Take `C=C1C[C@]23C[C@@]1(O)CC[C@H]2[C@@]12C=C[C@H](O)[C@@](C)(C(=O)O1)[C@H]2[C@@H]3C(=O)O`: the result in assay [8], in [10], in assay [2], in assay [4], in [5] and in assay [6] was inactive.

Turning to `CC(CN=Cc1ccccc1O)N=Cc1ccccc1O` (stereo not given), the result in assay [8], in assay [9], in assay [2], in [7], in assay [3] and in assay [4] was inactive. The compound was classed as inactive in assay [6]. For the same compound, the AC50 in [5] was 55.3 µM (active).

Regarding `O=C(O)c1cc(C(=O)O)cc([N+](=O)[O-])c1`, the result in assay [8], in [9], in assay [7], in assay [3] and in assay [4] was inactive.

As to `C=CC(=C)CCCC(C)(C)OC(C)=O`, the compound was classed as inactive in [8], in assay [10], in assay [2], in assay [4], in assay [5] and in assay [6].

As to `CCCCCCCC(=O)OCCCCCC`, the compound was classed as inactive in assay [8], in [10], in assay [2], in [7], in assay [4] and in assay [5].

Consider `NC1CCCCC1N` (stereo not given), for which the call in [8], in [9], in [2], in [7], in assay [3] and in [4] was inactive. The outcome in [5] and in assay [6] was inactive.

Turning to `CC(O)C1CCCCC1` (stereo not given), the compound was called inactive in assay [8], in assay [9], in assay [2], in assay [7], in assay [4] and in assay [5]. In addition, the compound was called inactive in assay [6].

With `COC(=O)c1cccnc1`, the compound was called inactive in [8], in [10], in assay [2], in [7], in [4] and in assay [5].

With `COc1ccc(CCO)cc1`, the outcome in assay [8], in [9], in assay [7], in [4] and in [6] was inactive.

On to `OC[C@H]1O[C@@H](Oc2ccc(O)cc2)[C@H](O)[C@@H](O)[C@@H]1O`, for which the compound was classed as inactive in [8], in assay [10], in [2], in assay [4], in assay [5] and in [6].

As for `C=CCCC(=O)/C=C/C1C(C)=CCCC1(C)C` (stereo not given), the call in assay [8], in assay [9], in [2], in assay [3], in [4] and in [5] was inactive. In assay [6], the call was inactive.

In the case of `CCCCC(CC)C(=O)OC(C)C` (stereo not given), the compound was called inactive in assay [8], in [9], in assay [2], in [7], in assay [3] and in [4]. Also, the call in [5] was inactive.

As to `c1ccc(CN(Cc2ccccc2)Cc2ccccc2)cc1`, the call in assay [8], in assay [9], in assay [2], in assay [3], in assay [4] and in assay [5] was inactive. Besides, in [6], the outcome was inactive.
